Data published in PubChem BioAssay (Tox21).
“And” between values parts separate entries of the source, which are not always exact repeats. Equal entries are not always repeated. The source made the active and inactive calls. A call without a number means that no potency is given here. Calls come from the whole dose curve.

target: Gonadotropin-releasing hormone receptor (Homo sapiens) (UniProt P30968); assay: Human gonadotropin-releasing hormone receptor (GnRHR) small molecule agonists, calcium flux assay in GnRHR-HEK293 cells (AID 1920063); details: calcium flux fluorescence, agonist mode; series mostly up to 57.6 µM; note: nearly all actives have a fitted effect of over 35% in size
From the text: National Center for Advancing Translational Sciences [NCATS]
Division of Preclinical Innovation [DPI]
U.S. Environmental Protection Agency [EPA]
National Institutes of Environmental Health Sciences [NIEHS]
National Toxicology Program [NTP]
U.S. Food and Drug Administration [FDA]
Gonadotropin-releasing hormone receptor (GnRHR) is a G-protein-coupled receptor (GPCR) and acts (through phospholipase C) to increase intracellular inositol trisphosphate and then release intracellular calcium stores. Cell-based GnRHR-Hek293 calcium influx assay is using HEK293 cells that have been genetically engineered to express the human GnRHR, which activity can be measured by calcium signaling. A compound/drug can activate (agonist) GnRHR that can be monitored by levels of intracellular calcium.
GnRHR-HEK293 cells developed by Codex Corp contain human GnRHR reporter gene, which was stably integrated into HEK 293 cells. The compound activation can be detected by fluorescence intensity via calcium flux assay. This cell line has been used to screen the Tox21 10K compound library to identify GnRHR agonists.
GnRHR-Hek293 cells were dispensed at 1500cells/4uL/well in 1536-well black wall/clear bottom plates using a multidrop dispenser. After the assay plates were incubated at a 37 C/5% CO2 incubator for 18 hours, 4 uL of Calcium Dye Solution was added to each well. The plates were incubated at 37 C for 1 hour. For agonist mode, 23 nL of compounds dissolved in DMSO, positive controls or DMSO only was transferred to the assay plate by a pin tool station. The fluorescence intensity in the plates was measured using FDSS 7000EX kinetic plate reader with a filter set of Ex/Em=480/540 for 3 min at 1 sec intervals. Each test compound was measured at 15 concentrations and in triplicates.
Potency is the fitted concentration of half-maximal effect.

Gonadotropin-releasing hormone receptor (Homo sapiens), sequence (P30968 whole entry, looked up): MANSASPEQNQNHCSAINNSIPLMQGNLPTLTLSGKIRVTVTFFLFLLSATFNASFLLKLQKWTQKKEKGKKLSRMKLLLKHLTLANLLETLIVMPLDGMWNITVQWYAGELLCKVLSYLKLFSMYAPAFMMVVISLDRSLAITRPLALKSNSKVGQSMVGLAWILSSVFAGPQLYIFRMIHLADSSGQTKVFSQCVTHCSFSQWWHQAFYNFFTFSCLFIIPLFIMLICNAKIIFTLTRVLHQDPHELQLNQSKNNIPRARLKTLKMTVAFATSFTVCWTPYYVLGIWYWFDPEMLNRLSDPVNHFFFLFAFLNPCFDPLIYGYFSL

SMILES	Potency
CCCCC#N	inactive
CC(C)=C[C@@H]1[C@@H](C(=O)OCc2coc(Cc3ccccc3)c2)C1(C)C	inactive
C[CH2][Hg][S]c1ccccc1C(=O)O	38.9 µM (active)
ClCCOCOCCCl	inactive
Nc1cc(Cl)cc(Cl)c1	inactive
Cc1ccc(N)cc1Cl	inactive
O=C(O)C1C(C(=O)O)C2(Cl)C(Cl)=C(Cl)C1(Cl)C2(Cl)Cl (stereo not given)	inactive
Nc1ccc(Cl)c(Cl)c1	inactive
CCCSC(=O)Cl	inactive
O=[N+]([O-])c1cc(Cl)c(Cl)c(Cl)c1	inactive
O=C(NCc1cccnc1)Nc1ccc([N+](=O)[O-])cc1	inactive
Sc1ccccc1	inactive
CN1C(=O)CN=C(c2ccccc2)c2cc(Cl)ccc21	inactive
O=P(O)(Oc1ccccc1)Oc1ccccc1	inactive
COP(=S)(OC)Oc1cc(Cl)c(Cl)cc1Cl	inactive
CCn1cc[n+](C)c1	inactive
O=C(O)Cc1ccccc1	inactive
CCCCCCCCCCCCCCCC[N+](C)(C)C	13.3 µM (active) and 30.9 µM (active) and 12 µM (active)
CCOP(=O)(CN(CCO)CCO)OCC	inactive
O=P1(N(CCCl)CCCl)NCCCO1 (stereo not given)	inactive

SMILES	Potency
Cc1cccc(C)c1NC(=O)CN1CCCC1=O	inactive
O=S(=O)(c1ccccc1)c1ccccc1	inactive
CCC(C)c1cc([N+](=O)[O-])cc([N+](=O)[O-])c1O (stereo not given)	inactive
O=C1C2(Cl)C3(Cl)C4(Cl)C(Cl)(Cl)C5(Cl)C3(Cl)C1(Cl)C5(Cl)C24Cl (stereo not given)	38.3 µM (active)
CCOP(=O)(OCC)SCCSCC	inactive
Clc1ccc(C2(Cn3cncn3)OCCO2)c(Cl)c1	inactive
CNC(=O)NC(O)C(Cl)(Cl)Cl (stereo not given)	inactive
COc1cc(OC)nc(NC(=O)NS(=O)(=O)c2ncccc2C(=O)N(C)C)n1	inactive
Cc1ccc(N)c(C)c1	inactive
NNC(N)=S	inactive
CCN(CC)Cc1nccn1-c1ccc([N+](=O)[O-])cc1C(=O)c1ccccc1Cl	inactive
CCC[CH2][Sn]([Cl])([CH2]CCC)[CH2]CCC	7.78 µM (active) and 38.9 µM (active)
c1ccc(NNc2ccccc2)cc1	inactive
CCOP(=O)(OCC)OP(=O)(OCC)OCC	inactive
CC(C)(C#N)N=NC(C)(C)C#N	inactive
CCc1cnc(C2=NC(C)(C(C)C)C(=O)N2)c(C(=O)O)c1 (stereo not given)	inactive
O=C(NC(=O)c1c(F)cccc1F)Nc1ccc(Cl)cc1	inactive
C#CCOS(=O)OC1CCCCC1Oc1ccc(C(C)(C)C)cc1 (stereo not given)	inactive
C=CC(=O)NC(C)(C)CC(C)=O	inactive
CN(C)c1ccc(N=O)cc1	inactive
